Laboratory results reported in PubChem BioAssay AID1259343 (VanderVen Lab, College of Veterinary Medicine, Cornell …, 2017).
Where “and” joins values, the source holds several entries; their conditions need not be identical. Equal values may be shown once. Hit rate of the full screen: of about 6,200 compounds, about 2,900 (47%) were called active. Cut-off read from the data, not from the text of the source: active = inhibition above about 50%; inactive = the rest. The set was probably picked from earlier hits. This is one part of the list. Some compounds were tested as several samples or in several runs, with calls that do not always agree.

test: Mycobacterium tuberculosis growth inhibition, primary screen (AID 1259343); conditions: inhibition: at 10 µM, stronger effect = higher value; outcome: 10 uM

SMILES	inhibition
CCc1ccc(N2C(=O)C3N=NN(Cc4ccccc4C)C3C2=O)cc1 (centres undefined)	76.5% (active)
c1cnn(-c2cncc(NCC3CCCCCCC3)n2)c1	49.9% (inactive)
O=C(NCc1ccco1)C1Cc2cc(Cl)ccc2O1 (centres undefined)	22% (inactive)
CCCc1nnc(-c2cc3ccccc3[nH]2)o1	38.4% (inactive)
CN(Cc1nc(-c2cccc(Cl)c2)no1)C1CCCCC1	74.3% (active)
O=C(/C=C/c1cccc([N+](=O)[O-])c1)n1cnc2ccccc21	96.9% (active)
CCCc1cc(=O)n2[nH]c(C)c(-c3ccccc3)c2n1	78.8% (active) and -6.08% (inactive)
c1cc(-c2cc3ccccc3o2)cc(-n2cnnc2)c1	74.5% (active)
CN(Cc1nc(Cc2ccccc2Cl)no1)C1CCCCC1	65.6% (active)
CCCNC(=O)C1(C)CCN(Cc2csc(-c3ccc(Cl)cc3)n2)C1 (centres undefined)	30.7% (inactive)
CCn1cc(C(CC(=O)O)c2cccc(F)c2)c2ccccc21 (centres undefined)	18.8% (inactive)
COc1ccc(Nc2cccc3nonc23)cc1	60.3% (active)
C=CCN(C(=O)c1ccc(-c2ccc3c(c2)OCCO3)s1)C1CCCCC1	45.7% (inactive)
O=c1c2ccccc2nnn1CSc1ccc(F)cc1	72.2% (active)
COc1ccc(-c2ccc(S(=O)(=O)N3CCCCCC3)cc2)cc1	81.1% (active)
O=C1OCC(CO)(CO)N=C1NNc1ccc([N+](=O)[O-])cc1	-25.1% (inactive)
CN(Cc1ccccc1)C(=O)c1ccc(Nc2nc(C(N)COCc3ccccc3)cs2)nc1 (centres undefined)	97.6% (active)
CCCCCCSc1nnc2nc(C)cc(C)n12	58.4% (active)
O=C1CNC(=S)N1c1ccc(Cl)cc1	-2.04% (inactive)
O=S(=O)(NC1CCCCCC1)c1ccc(F)c(F)c1	-47.6% (inactive)
O=c1ccc(-c2ccc(F)cc2)nn1Cc1ccc(Br)cc1	46.8% (inactive)
COc1ccc(C2C(C(=O)c3ccccc3)C(O)(C(F)(F)F)N(C)C(=O)N2C)cc1 (centres undefined)	-22.5% (inactive)

SMILES	inhibition
CC(N=c1ccccn1C(=O)Nc1ccc(Cl)c(Cl)c1)c1ccco1 (centres undefined)	-3.96% (inactive)
O=C(c1cc(Br)cc(Br)c1)N1CCCCCC1	-4.59% (inactive)
Cc1ccccc1OCC(=O)Nc1ccc(-n2ccnc2)cc1C(F)(F)F	8.11% (inactive)
CC(C)(C)N=C1NN=C(c2c[nH]c3ccccc23)CS1	-10% (inactive)
Cc1coc2c1C(=O)C(=O)c1c-2ccc2c1CCCC2(C)C	58.8% (active)
COC(=O)c1sccc1S(=O)(=O)Nc1cc(C)ccc1OC	54.2% (active)
S=C(NCC1CCCO1)Nc1ccc(N2CCCCC2)cc1 (centres undefined)	60.7% (active)
CCCCC/C=C\C/C=C\C/C=C\CCCCC(=O)N1CCN(Cc2cc(=O)c(OCc3cccc(F)c3)co2)CC1	16.1% (inactive)
Cn1c(=O)c([N+](=O)[O-])c(N2CCN(Cc3cccc4ccccc34)CC2)c2ccccc21	59% (active)
C=CCN(Cc1ccc(Cl)s1)C(=O)CSc1nnc(-c2ccc(C)cc2)o1	21.2% (inactive)
N#Cc1cc2c(nc1SCC(=O)OCc1ccccc1)CCC2	41.5% (inactive)
Cc1cc(NC(=O)CSc2nc3ccccc3c(=O)n2C2CCCC(C)C2C)on1 (centres undefined)	9.06% (inactive)
O=C(NC1=NCCS1)c1sc2cc(F)ccc2c1Cl	5.48% (inactive)
COc1ccccc1CC(=O)N1CCC(n2nc(-c3ccccc3)cc2-c2ccccc2)CC1	59.7% (active)
CN(C)c1ccc(-c2nc3c(C(=O)NNc4cccc(Cl)c4)cccc3[nH]2)cc1	85.1% (active)
N#Cc1cccc(CN2CCN3C(C(=O)Nc4ccc(-n5cccc5)cc4)=COC3=NC2=O)c1	29.2% (inactive)
Clc1cccc(COc2ccc3c(C4CC4)noc3n2)c1	76.8% (active)
CCCn1ccnc1SCC(=O)NC(=O)NC12CC3CC(CC(C3)C1)C2	32.7% (inactive)
Nc1ccc(-n2cccc2C(=O)O)cc1	93.6% (active)
COc1ccccc1OCCCCOc1ccccc1Cl	67.2% (active)
c1ccc(N2CCCC2)c(CNc2nc3ccccc3o2)c1	34.1% (inactive)
CCCCCCC(C)=NNc1ccc([N+](=O)[O-])cc1	98.5% (active)

SMILES	inhibition
Cc1ccc(Oc2ccc(NC(C)C(=O)NC(C)C)cc2)cc1 (centres undefined)	30.7% (inactive)
Cc1ccc(-c2nc(CN3CCOC(c4ccccc4)C3)cs2)o1 (centres undefined)	29.6% (inactive)
O=C(c1c(-c2ccc(Br)cc2)c2ccccc2[nH]c1=O)C(F)(F)F	18.7% (inactive)
COCCCN=C1NN=C(c2cc(C)n(Cc3ccco3)c2C)CS1	63.8% (active)
C=CCNC(=S)NN=C1CCC=C1CCCCC	21.5% (inactive)
COc1ccc(-c2noc(CN3CCC(c4nc5ccccc5o4)CC3)n2)cc1	81.3% (active)
Brc1ccc(-c2ccc(Br)cc2)cc1	38.3% (inactive)
O=C(Nc1nc(-c2ccccn2)cs1)c1cccc(N2CCCC2=O)c1	100% (active)
c1ccc(-c2nnc(SCc3nnc(-c4ccco4)o3)o2)cc1	69.9% (active)
NC(=O)C1CCN(CC(=O)Nc2oc3ccccc3c(=O)c2-c2ccccc2)CC1	12.8% (inactive)
Oc1c(Cl)cc(Cl)c(Cl)c1Cc1c(O)c(Cl)cc(Cl)c1Cl	102% (active)
CC(C)c1nnc(NC(=O)c2cccc(I)c2)s1	90.6% (active)
c1ccc(CCC2CCN(Cc3nc(COc4ccccc4)no3)CC2)cc1	inactive
NC(=S)NN=Cc1c[nH]c2ccccc12	inactive
NC(Cc1ccc(C(F)(F)F)cc1)c1csc(Nc2ncccn2)n1 (centres undefined)	29.2% (inactive)
O=C(Nc1nc(-c2ccc(Cl)cc2)cs1)C1CC(=O)N(C2CC2)C1 (centres undefined)	21.7% (inactive)
CCCCN=C1NN=C(C23CC4CC(CC(C4)C2)C3)C(C)S1 (centres undefined)	82.7% (active)
Cc1ccc(C(=O)N2CCCC(C(=O)c3cccc4ccccc34)C2)s1 (centres undefined)	11.3% (inactive)
Cc1nnc(NC(=O)c2ccc(C(F)(F)F)cc2)o1	101% (active)
Fc1ccc(NN=Cc2c[nH]c3ccccc23)c(F)c1	90.6% (active)
